About 8,800 targets were measured; listed, in parts, are those with a hit and a random draw of the rest. About 0.5% of all pairs of compound and target were hits.
Tests used:
Experiment in all cases: log2 fold change, soluble protein after heating vs DMSO (PISA); higher = thermal stabilisation; K562 lysate, 10 uM; active = over 0.2 and 3.5 SD of the protein, either way, in both replicates (recomputed)
[1] = compound: CN1CC[C@H](c2c(O)cc(O)c3c(=O)cc(-c4ccccc4Cl)oc23)[C@H](O)C1 [alvocidib]
How it was run: (§1)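 Pellets of K562 cells were dounce-homogenised in PBS pH 7.4 with 1 mM MgCl2, and the crude extract was held at 1 mg/mL protein for a 30 min treatment with 10 μM compound. Aliquots were heated for 3 min over 48°C-58°C and pooled before NP-40 was added to 0.5% at 4°C. The supernatant from 21,000xg for 90 min was quantified by TMTpro 16plex LC-MS/MS with channel sums equalised. Values are reported from duplicates as log-two fold change in thermal stability relative to solvent controls.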

[2] = compound: CN1CCc2c(c3ccccc3n2Cc2ccc(C(=O)NO)cc2)C1 [Tubastatin A]
How it was run: as §1

[3] = compound: CNC(=O)C1=CC=CC=C1NC2=NC(=NC=C2Cl)NC3=C(C=C(C=C3)N4CCOCC4)OC
How it was run: as §1

[4] = compound: CNC(=O)c1ccc(Nc2ncc(C(F)(F)F)c(NCc3nccnc3N(C)S(C)(=O)=O)n2)cc1 [defactinib]
How it was run: as §1

[5] = compound: CNc1nc(-c2ccc3c(N)n[nH]c3c2)cc(N2C[C@@H](C(=O)NC3CCCCC3)CC[C@H]2C)n1
How it was run: as §1

[6] = compound: COC(=O)N[C@@H](C)CNc1nccc(-c2cn(C(C)C)nc2-c2cc(Cl)cc(NS(C)(=O)=O)c2F)n1 [encorafenib]
How it was run: as §1

[7] = compound: COC(=O)[C@H](CCSC)NC(=O)C1=C(C=C(C=C1)NC[C@H](CS)N)C2=CC=CC=C2
How it was run: as §1

[8] = compound: COc1cc(Nc2ncc3c(n2)-c2ccc(Cl)cc2C(c2c(F)cccc2OC)=NC3)ccc1C(=O)O [alisertib]
How it was run: as §1

[9] = compound: COc1cc2nc(-c3cc(F)ccc3O)nc(N[C@@H]3CNC[C@H]3C(C)(C)O)c2cc1OC
How it was run: as §1

[10] = compound: COc1cc2ncnc(Nc3ccc(F)c(Cl)c3)c2cc1OCCCN1CCOCC1 [gefitinib]
How it was run: as §1

[11] = compound: CS(=O)(=O)CCNCc1ccc(-c2ccc3ncnc(Nc4ccc(OCc5cccc(F)c5)c(Cl)c4)c3c2)o1 [lapatinib]
How it was run: as §1

[12] = compound: CS(=O)(=O)N1CCN(Cc2cc3nc(-c4cccc5[nH]ncc45)nc(N4CCOCC4)c3s2)CC1 [pictilisib]
How it was run: as §1

[13] = compound: C[C@@H](Oc1cc(-c2cnn(C3CCNCC3)c2)cnc1N)c1c(Cl)ccc(F)c1Cl [crizotinib]
How it was run: as §1

[14] = compound: C[C@H](C1=CC=C(C=C1)C(=O)NC2=C3C=CNC3=NC=C2)N
How it was run: as §1

[15] = compound: C[C@H](Nc1ncnc2nc[nH]c12)c1cc2cccc(Cl)c2c(=O)n1-c1ccccc1 [duvelisib]
How it was run: as §1

[16] = compound: Cc1cc(Nc2cc(CN3CCOCC3)c3nc(C)c(Cc4ccc(Cl)cc4F)n3n2)n[nH]1 [gandotinib]
How it was run: as §1

[17] = compound: Cc1cc(Nc2cc(N3CCN(C)CC3)nc(Sc3ccc(NC(=O)C4CC4)cc3)n2)n[nH]1 [tozasertib]
How it was run: as §1

[18] = compound: Cc1ccc(-n2nc(C(C)(C)C)cc2NC(=O)Nc2ccc(OCCN3CCOCC3)c3ccccc23)cc1 [doramapimod]
How it was run: as §1

[19] = compound: Cc1ccc(NC(=O)c2ccc(CN3CC[C@H](N(C)C)C3)c(C(F)(F)F)c2)cc1Nc1nccc(-c2cncnc2)n1 [bafetinib]
How it was run: as §1

[20] = compound: Cc1cccc(CC(=O)N2CCc3c2ccc(-c2cn(C)c4ncnc(N)c24)c3F)n1
How it was run: as §1

Measured: log2 fold change

MAP2K7 isoform 4 (UniProt O14733)
Chain of UniProt O14733 (O14733 whole entry, looked up): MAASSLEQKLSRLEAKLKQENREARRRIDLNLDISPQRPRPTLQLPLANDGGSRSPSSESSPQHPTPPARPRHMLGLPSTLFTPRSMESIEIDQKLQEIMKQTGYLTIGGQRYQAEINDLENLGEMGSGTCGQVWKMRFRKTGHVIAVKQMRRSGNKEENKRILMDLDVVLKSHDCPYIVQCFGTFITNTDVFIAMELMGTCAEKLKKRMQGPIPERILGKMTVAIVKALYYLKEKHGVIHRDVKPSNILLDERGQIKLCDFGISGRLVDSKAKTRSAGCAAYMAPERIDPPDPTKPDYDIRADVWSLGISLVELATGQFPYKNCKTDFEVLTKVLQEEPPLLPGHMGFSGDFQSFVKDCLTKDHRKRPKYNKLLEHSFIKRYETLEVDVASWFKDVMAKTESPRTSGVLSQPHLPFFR
inactive: [1] 0.023 | [2] -0.15 | [3] 0.023 | [4] -0.035 | [5] 0.036 | [6] -0.059 | [7] 0.177 | [8] 0.006 | [9] -0.009 | [10] -0.08 | [11] 0.004 | [12] 0.204 | [13] -0.05 | [14] 0.081 | [15] -0.048 | [16] -0.042 | [17] -0.04 | [18] 0.052 | [19] -0.06 | [20] 0.002

LRRC40 (UniProt Q9H9A6)
Chain of UniProt Q9H9A6 (Q9H9A6 whole entry, looked up): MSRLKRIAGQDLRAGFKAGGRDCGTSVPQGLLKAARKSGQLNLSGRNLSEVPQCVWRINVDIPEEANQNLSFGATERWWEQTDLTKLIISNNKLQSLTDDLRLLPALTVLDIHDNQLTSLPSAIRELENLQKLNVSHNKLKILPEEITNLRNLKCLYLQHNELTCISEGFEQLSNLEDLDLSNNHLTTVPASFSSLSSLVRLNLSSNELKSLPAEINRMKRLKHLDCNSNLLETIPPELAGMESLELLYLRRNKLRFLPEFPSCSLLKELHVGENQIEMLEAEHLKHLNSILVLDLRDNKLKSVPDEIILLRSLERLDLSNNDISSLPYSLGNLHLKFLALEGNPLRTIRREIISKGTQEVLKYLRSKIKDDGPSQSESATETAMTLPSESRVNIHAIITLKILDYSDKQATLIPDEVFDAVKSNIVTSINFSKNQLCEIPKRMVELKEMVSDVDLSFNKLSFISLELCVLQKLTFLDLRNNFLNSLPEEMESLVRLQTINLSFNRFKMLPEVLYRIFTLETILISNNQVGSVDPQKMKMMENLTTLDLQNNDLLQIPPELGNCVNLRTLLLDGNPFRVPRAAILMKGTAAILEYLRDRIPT
inactive: [1] -0.009 | [2] -0.089 | [3] 0.019 | [4] 0.013 | [5] -0.012 | [6] 0.021 | [7] -0.038 | [8] 0.031 | [9] -0.008 | [10] 0.001 | [11] -0.004 | [12] -0.012 | [13] -0.007 | [14] 0.015 | [15] -0.025 | [16] -0.088 | [17] 0.014 | [18] 0.009 | [19] -0.028 | [20] -0.032

LYN (UniProt P07948)
Chain of UniProt P07948 (P07948 whole entry, looked up): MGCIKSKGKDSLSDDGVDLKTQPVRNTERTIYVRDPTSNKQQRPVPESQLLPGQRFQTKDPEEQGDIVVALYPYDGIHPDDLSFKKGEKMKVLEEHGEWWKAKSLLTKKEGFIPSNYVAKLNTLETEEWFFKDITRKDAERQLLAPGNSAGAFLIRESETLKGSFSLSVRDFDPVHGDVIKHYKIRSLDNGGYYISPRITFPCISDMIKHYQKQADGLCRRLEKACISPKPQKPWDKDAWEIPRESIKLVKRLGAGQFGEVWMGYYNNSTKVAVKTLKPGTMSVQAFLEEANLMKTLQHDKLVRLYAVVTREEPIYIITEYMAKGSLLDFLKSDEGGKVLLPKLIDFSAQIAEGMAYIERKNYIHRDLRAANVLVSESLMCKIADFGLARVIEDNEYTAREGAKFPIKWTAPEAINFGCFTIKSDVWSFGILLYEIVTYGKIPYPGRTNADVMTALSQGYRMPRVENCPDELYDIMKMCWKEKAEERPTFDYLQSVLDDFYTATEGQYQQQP
inactive: [1] 0.026 | [2] -0.046 | [3] 0.203 | [4] 0.076 | [5] -0.092 | [6] -0.01 | [7] -0.072 | [8] 0.171 | [9] 0.26 | [10] -0.006 | [11] -0.184 | [12] -0.036 | [13] 0.093 | [14] -0.079 | [15] -0.042 | [16] 0.551 | [17] 0.11 | [18] 0.026 | [20] -0.005
active: [19] 0.763

KLHL36 (UniProt Q8N4N3)
Chain of UniProt Q8N4N3 (Q8N4N3 whole entry, looked up): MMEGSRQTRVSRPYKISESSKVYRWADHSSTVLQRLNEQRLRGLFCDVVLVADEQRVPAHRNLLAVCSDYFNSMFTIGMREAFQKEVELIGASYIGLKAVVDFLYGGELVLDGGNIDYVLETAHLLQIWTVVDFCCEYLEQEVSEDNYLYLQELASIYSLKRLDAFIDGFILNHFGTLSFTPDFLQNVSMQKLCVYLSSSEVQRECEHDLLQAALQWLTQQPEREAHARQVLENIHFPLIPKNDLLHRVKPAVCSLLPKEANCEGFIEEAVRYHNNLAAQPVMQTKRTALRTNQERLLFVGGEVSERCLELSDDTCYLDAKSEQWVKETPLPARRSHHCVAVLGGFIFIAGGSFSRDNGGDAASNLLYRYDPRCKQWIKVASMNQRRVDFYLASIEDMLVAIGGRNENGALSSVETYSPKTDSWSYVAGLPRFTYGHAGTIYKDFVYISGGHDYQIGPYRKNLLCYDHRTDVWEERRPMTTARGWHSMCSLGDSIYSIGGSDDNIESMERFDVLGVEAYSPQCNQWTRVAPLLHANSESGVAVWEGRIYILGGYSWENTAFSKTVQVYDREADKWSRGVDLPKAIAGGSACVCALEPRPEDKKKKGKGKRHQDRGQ
inactive: [1] 0.046 | [2] 0.04 | [3] -0.032 | [4] 0.039 | [5] 0.017 | [6] 0.031 | [7] -0.078 | [8] 0.032 | [9] -0.009 | [10] -0.074 | [11] -0.045 | [12] -0.006 | [13] 0.021 | [14] -0.075 | [15] -0.02 | [16] -0.013 | [17] 0.014 | [18] -0.129 | [19] 0.022 | [20] -0.052

KIF4A (UniProt O95239)
Chain of UniProt O95239 (O95239 whole entry, looked up): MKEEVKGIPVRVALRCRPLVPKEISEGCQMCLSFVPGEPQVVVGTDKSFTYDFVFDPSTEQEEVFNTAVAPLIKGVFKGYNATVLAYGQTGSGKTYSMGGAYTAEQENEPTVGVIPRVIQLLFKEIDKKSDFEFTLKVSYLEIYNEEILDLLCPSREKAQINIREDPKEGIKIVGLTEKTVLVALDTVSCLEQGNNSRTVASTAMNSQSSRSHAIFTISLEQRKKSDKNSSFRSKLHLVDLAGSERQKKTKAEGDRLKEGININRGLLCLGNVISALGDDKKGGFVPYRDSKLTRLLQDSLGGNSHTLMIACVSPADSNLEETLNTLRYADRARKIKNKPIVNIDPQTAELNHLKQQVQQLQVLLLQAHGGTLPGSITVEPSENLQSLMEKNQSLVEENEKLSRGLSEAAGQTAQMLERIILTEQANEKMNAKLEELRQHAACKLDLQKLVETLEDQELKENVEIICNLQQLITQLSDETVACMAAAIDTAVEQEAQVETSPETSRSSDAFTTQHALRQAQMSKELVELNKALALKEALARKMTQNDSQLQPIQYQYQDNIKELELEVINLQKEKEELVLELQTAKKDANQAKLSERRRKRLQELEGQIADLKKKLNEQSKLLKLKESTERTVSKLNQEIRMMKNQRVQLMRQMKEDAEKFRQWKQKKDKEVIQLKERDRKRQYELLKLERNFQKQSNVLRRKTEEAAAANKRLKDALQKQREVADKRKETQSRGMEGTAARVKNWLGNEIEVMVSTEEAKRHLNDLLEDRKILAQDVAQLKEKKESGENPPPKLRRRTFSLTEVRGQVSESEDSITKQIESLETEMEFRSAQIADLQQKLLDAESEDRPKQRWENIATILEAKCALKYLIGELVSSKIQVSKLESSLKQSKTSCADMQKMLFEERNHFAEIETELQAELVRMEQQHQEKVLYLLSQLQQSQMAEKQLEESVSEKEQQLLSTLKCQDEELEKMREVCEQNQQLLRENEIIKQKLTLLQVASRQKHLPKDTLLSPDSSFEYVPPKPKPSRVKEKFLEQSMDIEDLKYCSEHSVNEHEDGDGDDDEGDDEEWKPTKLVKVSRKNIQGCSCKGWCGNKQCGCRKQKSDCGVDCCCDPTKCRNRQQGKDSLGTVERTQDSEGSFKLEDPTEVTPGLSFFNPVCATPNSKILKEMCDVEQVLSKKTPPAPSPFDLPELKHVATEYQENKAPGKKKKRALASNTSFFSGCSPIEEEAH
inactive: [1] 0.006 | [2] -0.145 | [3] 0.022 | [4] 0.006 | [5] 0.005 | [6] -0.014 | [7] 0.154 | [8] -0.041 | [9] -0.035 | [10] -0.018 | [11] 0.007 | [12] -0.002 | [13] -0.043 | [14] 0.012 | [15] -0.029 | [16] -0.061 | [17] 0.021 | [18] 0 | [19] -0.066 | [20] -0.006

LRPPRC (UniProt P42704)
inactive: [1] 0.076 | [2] -0.091 | [3] 0.011 | [4] 0.037 | [5] -0.041 | [6] 0.005 | [7] 0.079 | [8] 0.029 | [9] -0.006 | [10] -0.005 | [11] -0.01 | [12] 0.048 | [13] -0.062 | [14] 0.058 | [15] -0.005 | [16] -0.189 | [17] 0.023 | [18] 0.022 | [19] -0.008 | [20] 0.045

METTL2A (UniProt Q96IZ6)
Chain of UniProt Q96IZ6 (Q96IZ6 whole entry, looked up): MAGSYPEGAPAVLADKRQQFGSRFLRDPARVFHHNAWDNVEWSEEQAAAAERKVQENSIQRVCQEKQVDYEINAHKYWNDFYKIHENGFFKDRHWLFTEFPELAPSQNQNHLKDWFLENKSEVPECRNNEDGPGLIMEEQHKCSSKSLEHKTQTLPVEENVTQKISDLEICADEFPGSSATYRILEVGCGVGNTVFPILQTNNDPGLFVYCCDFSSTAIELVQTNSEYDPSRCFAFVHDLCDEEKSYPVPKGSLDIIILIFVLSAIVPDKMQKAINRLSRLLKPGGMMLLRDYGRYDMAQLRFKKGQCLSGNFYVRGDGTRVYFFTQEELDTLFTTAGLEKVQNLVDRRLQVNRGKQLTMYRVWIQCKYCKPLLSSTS
inactive: [1] 0.023 | [2] -0.079 | [3] 0.058 | [4] 0.019 | [5] -0.028 | [6] -0.007 | [7] 0.055 | [8] -0.057 | [9] 0.029 | [10] 0.04 | [11] -0.001 | [12] -0.049 | [13] -0.026 | [14] 0.056 | [15] 0.052 | [16] -0.065 | [17] 0.029 | [18] 0.035 | [19] -0.017 | [20] -0.065

KIF22 (UniProt Q14807)
Chain of UniProt Q14807 (Q14807 whole entry, looked up): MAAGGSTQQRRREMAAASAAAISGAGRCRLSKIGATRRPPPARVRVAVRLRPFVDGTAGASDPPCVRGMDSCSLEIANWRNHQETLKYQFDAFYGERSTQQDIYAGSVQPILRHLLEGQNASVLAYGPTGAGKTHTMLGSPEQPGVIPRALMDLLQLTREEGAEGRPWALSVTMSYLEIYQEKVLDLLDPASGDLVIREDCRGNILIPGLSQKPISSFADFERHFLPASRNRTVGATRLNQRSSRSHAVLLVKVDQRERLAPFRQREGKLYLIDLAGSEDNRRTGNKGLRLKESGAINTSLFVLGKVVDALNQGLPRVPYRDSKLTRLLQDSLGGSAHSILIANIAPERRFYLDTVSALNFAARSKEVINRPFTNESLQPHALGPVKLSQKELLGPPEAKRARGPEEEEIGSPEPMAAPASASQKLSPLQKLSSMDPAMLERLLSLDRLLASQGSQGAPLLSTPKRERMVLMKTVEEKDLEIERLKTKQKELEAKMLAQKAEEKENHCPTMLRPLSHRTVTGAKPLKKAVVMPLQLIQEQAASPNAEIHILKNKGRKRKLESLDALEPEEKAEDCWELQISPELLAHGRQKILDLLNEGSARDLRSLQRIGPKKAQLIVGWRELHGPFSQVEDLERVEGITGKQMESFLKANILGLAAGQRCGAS
inactive: [1] -0.121 | [2] 0.099 | [3] -0.059 | [4] 0.175 | [5] 0.137 | [6] 0.012 | [7] -0.017 | [8] 0.011 | [9] 0.171 | [10] -0.013 | [11] -0.149 | [12] -0.07 | [13] -0.29 | [14] -0.201 | [15] -0.02 | [16] 0.238 | [17] -0.043 | [18] -0.009 | [19] -0.068 | [20] 0.33

Reference: the supplement of paper PMC10849652
